# In PubChem BioAssay (EPA / NIEHS):
# Inconclusive results are not listed. Active and inactive are the calls of the source. The calls were made as follows, unless noted: active = hit-call score of the fitted dose curve at least 0.9, where 1 is the maximum; inactive = score below 0.9.
# Key:
# [1] = molecular target: Peroxisome proliferator-activated receptor gamma (Homo sapiens) (UniProt P37231); test: OT_PPARg_PPARgSRC1_0480: Odyssey Thera (OT) 8-hour Protein-Complementation Assay for Peroxisome Proliferator-activated Receptor Gamma / SRC-1 Co-activator (AID 2283387; active = hit-call score of the fitted dose curve at least 0.9, where 1 is the maximum;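 also: nuclear to cytoplasmic split Venus YFP fluorescence ratio reporting PPARg SRC-1 interaction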)
# Summary of the method: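 Split-YFP (IFP1/IFP2) PPARg/SRC-1 reporter, HEK293T, 37 °C, 5% CO2; 8 h compound; formaldehyde fix + Draq5; high-content imaging, N/C ratio, ≥350 cells/image, positive direction vs DMSO.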
# [2] = molecular target: Peroxisome proliferator-activated receptor gamma (Homo sapiens) (UniProt P37231); test: OT_PPARg_PPARgSRC1_1440: Odyssey Thera (OT) 24-hour Protein-Complementation Assay for Peroxisome Proliferator-activated Receptor Gamma/ SRC-1 Co-activator (AID 2283388; active = hit-call score of the fitted dose curve at least 0.9, where 1 is the maximum;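 also: nuclear to cytoplasmic ratio of reconstituted Venus YFP fluorescence in fixed imaged cells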)
# Summary of the method: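 Readout: nuclear-to-cytoplasmic 488 nm fluorescence ratio, ≥350 cells per image, 8 images per well, after 24 h compound exposure of HEK293T expressing PPARg/SRC-1 split-YFP fusions. Activity fitted in positive direction against DMSO.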
# [3] = CEETOX_H295R_11DCORT: CeeTox H295R High-throughput Steroidogenesis Assay for 11-Deoxycortisol (11DCORT) (AID 2283432); conditions: actives raise or lower the signal;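 as to AC50: 11-deoxycortisol secreted into the medium measured by LC-MS/MS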
# Summary of the method: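 Steroidogenesis in human H295R cells: 48 h chemical exposure after forskolin priming, 11-deoxycortisol measured by LC-MS/MS.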
# [4] = CEETOX_H295R_OHPREG: CeeTox H295R High-throughput Steroidogenesis Assay for OH-Pregnenolone (OHPREG) (AID 2283434); conditions: actives raise or lower the signal
# Summary of the method: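 Hormone levels in spent medium were measured by tandem mass spectrometry following liquid-liquid extraction. Cells (H295R) had been forskolin-stimulated (10 uM, 48 h) before a 48 h chemical exposure at 0.1% DMSO, with activity fitted in both directions against DMSO.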
# [5] = CEETOX_H295R_OHPROG: CeeTox H295R High-throughput Steroidogenesis Assay for OH-Progesterone (OHPROG) (AID 2283435); conditions: actives raise or lower the signal
# Summary of the method: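 H295R human adrenal cells were prestimulated 48 h with 10 uM forskolin, then exposed 48 h to test chemical (0.1% DMSO final). 17alpha-hydroxyprogesterone in medium was measured by HPLC-MS/MS after MTBE extraction; bidirectional fitting vs DMSO.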
# [6] = CEETOX_H295R_CORTIC: CeeTox H295R High-throughput Steroidogenesis Assay for Corticosterone (CORTIC) (AID 2283437); conditions: actives raise or lower the signal;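 also: corticosterone secreted into medium quantified by mass spectrometry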
# Summary of the method: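 Corticosterone secreted into medium is measured by reverse-phase HPLC with tandem MS following liquid-liquid extraction. Cells are forskolin-stimulated (10 uM, 48 h) before 48 h test exposure; activity fitted in both directions against DMSO.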
# [7] = CEETOX_H295R_CORTISOL: CeeTox H295R High-throughput Steroidogenesis Assay for Cortisol (AID 2283438); conditions: actives raise or lower the signal;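 also: cortisol secreted into medium quantified by LC-MS/MS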
# Summary of the method: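 H295R human adrenal cells were prestimulated 48 h with 10 uM forskolin, then exposed 48 h to test chemical (0.1% DMSO final). Medium cortisol was quantified by HPLC-MS/MS after MTBE extraction; bidirectional fitting relative to DMSO baseline.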
# [8] = CEETOX_H295R_DOC: CeeTox H295R High-throughput Steroidogenesis Assay for DOC (AID 2283439); conditions: actives raise or lower the signal
# Summary of the method: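 H295R adrenal cells prestimulated 48 h with 10 uM forskolin, then exposed 48 h to test chemical (0.1% DMSO final). Medium 11-deoxycorticosterone extracted with MTBE, quantified by HPLC-MS/MS; bidirectional fit versus DMSO baseline; MTT viability in same wells.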
# [9] = CEETOX_H295R_PROG: CeeTox H295R High-throughput Steroidogenesis Assay for Progesterone (PROG) (AID 2283442); conditions: actives raise or lower the signal;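 as to AC50: human H295R adrenal cells primed with 10 µM forskolin before dosing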
# Summary of the method: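 Progesterone read-out: HPLC-MS/MS on MTBE extracts of conditioned medium after 48 h chemical exposure of forskolin-primed (10 uM, 48 h) H295R cells. Gain or loss of signal was fitted relative to DMSO baseline.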
# [10] = read-out: Tumor necrosis factor receptor superfamily member 6 (Homo sapiens) (UniProt P25445); test: LTEA_HepaRG_FAS: Life Technologies and Expression Analysis (LTEA) Assay for Fas cell surface death receptor (FAS) using HepaRG (AID 2283447); conditions: mRNA level, 48 h; actives raise or lower the signal
# Summary of the method: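 FAS transcript level was measured by TaqMan qRT-PCR against three housekeeping genes after 48 h chemical exposure. Cells were HepaRG, 0.5% DMSO vehicle, with a top concentration of 100 uM and half-log dilutions over eight points, in duplicate.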
# [11] = read-out: Fatty acid synthase (Homo sapiens) (UniProt P49327); test: LTEA_HepaRG_FASN: Life Technologies and Expression Analysis (LTEA) Assay for Fatty Acid Synthase (FASN) using HepaRG (AID 2283448); conditions: mRNA level, 48 h; actives raise or lower the signal
# Summary of the method: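 Differentiated human HepaRG cells were exposed for 48 h in serum-free induction medium to eight half-log concentrations up to 100 uM in 0.5% DMSO, in duplicate. FASN mRNA was quantified by TaqMan qRT-PCR, normalized to ACTB/GAPDH/POLR2A, and fitted bidirectionally against DMSO.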
# [12] = read-out: Cyclin Dependent Kinase Inhibitor 1A (CDKN1A), CDKN1A (gene 1026); test: LTEA_HepaRG_CDKN1A: Life Technologies and Expression Analysis (LTEA) Assay for Cyclin Dependent Kinase Inhibitor 1A (CDKN1A) using HepaRG (AID 2283450); conditions: mRNA level, 48 h; actives raise or lower the signal
# Summary of the method: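 HepaRG, 48 h dosing, 8-pt half-log series from 100 uM top, 0.5% DMSO vehicle, duplicates. Readout: TaqMan qRT-PCR of CDKN1A transcript, housekeeping-normalized (ACTB, GAPDH, POLR2A). Up/down curve fit relative to DMSO.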
# [13] = read-out: Cyclin D1 (CCND1), CCND1 (gene 595); test: LTEA_HepaRG_CCND1: Life Technologies and Expression Analysis (LTEA) Assay for Cyclin D1 (CCND1) using HepaRG (AID 2283451); conditions: mRNA level, 48 h; actives raise or lower the signal;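 as to AC50: TaqMan qRT-PCR transcript level normalised to ACTB GAPDH and POLR2A housekeeping genes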
# Summary of the method: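 qRT-PCR (Fluidigm 96.96 array) read-out of transcript level, housekeeping-normalized (ACTB/GAPDH/POLR2A). HepaRG cells, 48 h chemical exposure, 8-point half-log series from 100 uM, 0.5% DMSO vehicle; gain or loss relative to DMSO baseline.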
# [14] = read-out: catalase (CAT), CAT (gene 847); test: LTEA_HepaRG_CAT: Life Technologies and Expression Analysis (LTEA) Assay for catalase (CAT) using HepaRG (AID 2283452); conditions: mRNA level, 48 h; actives raise or lower the signal
# Summary of the method: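 Expression of CAT was quantified by TaqMan qRT-PCR with ACTB/GAPDH/POLR2A normalization after 48 h chemical exposure of HepaRG. Eight-point half-log series, top 100 uM, in 0.5% DMSO; gain or loss fitted against vehicle.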
# [15] = molecular target: Retinoic acid receptor RXR-alpha (Homo sapiens) (UniProt P19793); test: OT_NURR1_NURR1RXRa_1440: Odyssey Thera (OT) 24-hour HEK293T Protein Complementation Assay for Nurr1/retinoid X receptor (RXR) (AID 2283386; active = hit-call score of the fitted dose curve at least 0.9, where 1 is the maximum)
# Summary of the method: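 HEK293T cells were dosed with compound and read 24 h later by fluorescence intensity in a protein-fragment complementation format, where Nurr1–RXRα interaction reconstitutes a split reporter. Activity was fitted as gain of signal relative to DMSO baseline.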
# [16] = CEETOX_H295R_ANDR: CeeTox H295R High-throughput Steroidogenesis Assay for Androstenedione (ANDR) (AID 2283436); conditions: actives raise or lower the signal
# Summary of the method: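 Read-out is androstenedione secreted into medium, measured by tandem mass spectrometry after liquid-liquid extraction. Cells were H295R, dosed for 48 h per modified OECD 456; activity fitted in both directions relative to DMSO.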
# [17] = molecular target: Retinoic acid receptor RXR-alpha (Homo sapiens) (UniProt P19793); test: OT_NURR1_NURR1RXRa_0480: Odyssey Thera (OT) 8-hour HEK293T Protein Complementation Assay for Nurr1/retinoid X receptor (RXR) (AID 2283385; active = hit-call score of the fitted dose curve at least 0.9, where 1 is the maximum)
# Summary of the method: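 HEK293T cells expressing Nurr1 and RXRα fused to reporter fragments were dosed with compound for 8 hours. Complex formation was read as fluorescence intensity and analysed as gain of signal against DMSO as baseline.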
# [18] = read-out: Cyclin D2 (CCND2), CCND2 (gene 894); test: LTEA_HepaRG_CCND2: Life Technologies and Expression Analysis (LTEA) Assay for Cyclin D2 (CCND2) using HepaRG (AID 2283449); conditions: mRNA level, 48 h; actives raise or lower the signal
# Summary of the method: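 Read-out is CCND2 mRNA level measured by qRT-PCR in human HepaRG liver cells and normalised to three housekeeping genes. Chemicals were applied for 48 h at up to 100 uM, with gain or loss fitted relative to 0.5% DMSO.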
# Chain of Fatty acid synthase (Homo sapiens) (P49327 whole entry, looked up): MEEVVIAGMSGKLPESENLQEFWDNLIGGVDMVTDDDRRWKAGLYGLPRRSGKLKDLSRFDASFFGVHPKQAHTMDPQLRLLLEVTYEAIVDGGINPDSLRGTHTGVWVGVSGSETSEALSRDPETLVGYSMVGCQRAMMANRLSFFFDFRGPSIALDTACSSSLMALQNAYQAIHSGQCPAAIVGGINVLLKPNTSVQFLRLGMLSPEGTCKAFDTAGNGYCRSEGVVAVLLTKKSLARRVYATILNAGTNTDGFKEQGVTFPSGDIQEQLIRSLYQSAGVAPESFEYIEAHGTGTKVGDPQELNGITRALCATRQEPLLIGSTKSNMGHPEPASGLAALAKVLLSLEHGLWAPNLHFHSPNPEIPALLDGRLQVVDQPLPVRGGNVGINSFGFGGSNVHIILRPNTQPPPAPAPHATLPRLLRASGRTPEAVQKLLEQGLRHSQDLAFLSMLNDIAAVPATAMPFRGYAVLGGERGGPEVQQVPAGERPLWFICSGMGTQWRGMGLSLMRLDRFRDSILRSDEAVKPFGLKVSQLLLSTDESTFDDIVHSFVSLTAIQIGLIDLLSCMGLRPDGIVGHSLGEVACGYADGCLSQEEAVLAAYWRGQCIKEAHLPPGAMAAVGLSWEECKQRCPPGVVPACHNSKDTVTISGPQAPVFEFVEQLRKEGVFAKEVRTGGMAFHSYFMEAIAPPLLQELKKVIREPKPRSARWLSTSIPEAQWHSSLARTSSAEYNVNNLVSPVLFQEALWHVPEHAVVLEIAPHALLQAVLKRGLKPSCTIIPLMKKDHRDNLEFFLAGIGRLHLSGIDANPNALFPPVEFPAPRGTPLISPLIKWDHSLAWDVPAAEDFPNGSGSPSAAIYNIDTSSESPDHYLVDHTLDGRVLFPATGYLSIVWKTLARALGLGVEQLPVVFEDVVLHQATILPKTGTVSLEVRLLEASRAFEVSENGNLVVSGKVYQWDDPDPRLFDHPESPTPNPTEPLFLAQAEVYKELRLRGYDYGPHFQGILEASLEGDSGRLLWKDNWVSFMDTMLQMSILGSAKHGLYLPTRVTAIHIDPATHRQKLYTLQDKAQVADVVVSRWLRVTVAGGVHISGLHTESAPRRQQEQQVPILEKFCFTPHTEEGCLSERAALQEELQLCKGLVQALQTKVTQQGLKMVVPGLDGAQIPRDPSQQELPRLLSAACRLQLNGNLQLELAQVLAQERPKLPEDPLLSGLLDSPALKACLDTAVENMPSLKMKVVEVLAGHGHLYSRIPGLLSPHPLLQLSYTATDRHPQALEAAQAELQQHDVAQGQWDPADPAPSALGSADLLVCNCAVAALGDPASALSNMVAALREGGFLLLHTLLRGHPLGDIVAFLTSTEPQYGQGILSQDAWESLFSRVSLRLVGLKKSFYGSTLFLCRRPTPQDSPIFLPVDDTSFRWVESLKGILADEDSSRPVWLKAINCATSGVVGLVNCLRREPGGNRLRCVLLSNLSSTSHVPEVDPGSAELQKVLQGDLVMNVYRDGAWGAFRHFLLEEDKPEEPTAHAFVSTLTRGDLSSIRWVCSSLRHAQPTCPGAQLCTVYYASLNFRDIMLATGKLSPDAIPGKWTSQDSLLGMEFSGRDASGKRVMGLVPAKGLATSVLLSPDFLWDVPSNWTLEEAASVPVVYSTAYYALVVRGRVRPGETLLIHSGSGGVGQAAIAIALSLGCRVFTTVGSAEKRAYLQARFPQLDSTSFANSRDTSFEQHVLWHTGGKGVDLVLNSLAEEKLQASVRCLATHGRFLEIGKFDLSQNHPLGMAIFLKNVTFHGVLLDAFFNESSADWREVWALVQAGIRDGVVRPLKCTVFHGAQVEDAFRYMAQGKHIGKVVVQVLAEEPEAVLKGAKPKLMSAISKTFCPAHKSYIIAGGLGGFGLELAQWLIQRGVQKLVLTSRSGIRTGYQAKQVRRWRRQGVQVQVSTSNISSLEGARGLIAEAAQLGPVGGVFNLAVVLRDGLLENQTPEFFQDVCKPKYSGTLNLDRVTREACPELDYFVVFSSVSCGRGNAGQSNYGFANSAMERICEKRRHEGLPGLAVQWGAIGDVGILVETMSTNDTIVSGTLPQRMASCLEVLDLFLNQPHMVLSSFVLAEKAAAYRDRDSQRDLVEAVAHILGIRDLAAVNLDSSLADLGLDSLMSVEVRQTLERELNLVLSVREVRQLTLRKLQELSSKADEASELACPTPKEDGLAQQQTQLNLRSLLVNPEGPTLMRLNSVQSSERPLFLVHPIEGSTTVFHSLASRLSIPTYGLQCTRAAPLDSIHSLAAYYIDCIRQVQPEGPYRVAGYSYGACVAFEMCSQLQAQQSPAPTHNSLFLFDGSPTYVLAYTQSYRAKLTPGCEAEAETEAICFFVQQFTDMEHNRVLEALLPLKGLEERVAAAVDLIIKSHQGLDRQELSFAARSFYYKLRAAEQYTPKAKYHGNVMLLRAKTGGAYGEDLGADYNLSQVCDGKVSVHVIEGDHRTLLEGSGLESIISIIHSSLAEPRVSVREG
# Chain of Peroxisome proliferator-activated receptor gamma (Homo sapiens) (P37231 whole entry, looked up, the tested form may be a part): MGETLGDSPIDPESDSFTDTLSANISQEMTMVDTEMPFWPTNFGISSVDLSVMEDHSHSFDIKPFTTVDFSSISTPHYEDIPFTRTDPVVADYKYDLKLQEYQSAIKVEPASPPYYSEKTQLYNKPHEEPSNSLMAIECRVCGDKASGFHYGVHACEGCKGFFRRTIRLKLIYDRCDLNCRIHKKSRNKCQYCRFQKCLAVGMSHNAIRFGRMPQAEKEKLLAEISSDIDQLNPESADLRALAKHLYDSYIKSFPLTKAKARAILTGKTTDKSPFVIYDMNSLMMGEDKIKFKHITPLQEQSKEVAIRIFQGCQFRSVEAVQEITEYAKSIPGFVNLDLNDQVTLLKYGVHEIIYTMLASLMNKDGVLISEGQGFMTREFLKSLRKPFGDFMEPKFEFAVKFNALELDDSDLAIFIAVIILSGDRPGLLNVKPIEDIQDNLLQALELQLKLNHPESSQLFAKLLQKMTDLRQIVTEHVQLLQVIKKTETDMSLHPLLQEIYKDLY
# Chain of Retinoic acid receptor RXR-alpha (Homo sapiens) (P19793 whole entry, looked up, the tested form may be a part): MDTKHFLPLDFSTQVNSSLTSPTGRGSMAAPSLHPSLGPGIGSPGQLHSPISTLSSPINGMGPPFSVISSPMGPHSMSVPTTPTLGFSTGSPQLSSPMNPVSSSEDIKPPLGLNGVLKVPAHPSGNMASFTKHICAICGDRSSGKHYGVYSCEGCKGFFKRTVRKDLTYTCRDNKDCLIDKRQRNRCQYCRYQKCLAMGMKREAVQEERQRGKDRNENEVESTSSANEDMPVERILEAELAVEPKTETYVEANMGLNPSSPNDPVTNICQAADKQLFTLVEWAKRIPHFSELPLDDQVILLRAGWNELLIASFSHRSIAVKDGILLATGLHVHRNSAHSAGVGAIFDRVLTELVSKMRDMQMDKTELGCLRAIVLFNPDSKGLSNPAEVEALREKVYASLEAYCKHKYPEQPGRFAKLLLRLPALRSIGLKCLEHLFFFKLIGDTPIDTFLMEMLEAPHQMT
smiles,measurement,setting,value
CCOP(=S)(OCC)Oc1cc(C)nc(C(C)C)n1,outcome,[1],inactive
same,outcome,[2],inactive
same,AC50,[3],50 µM (active)
same,outcome,[4],inactive
same,AC50,[5],6.6 µM (active)
same,AC50,[6],36.6 µM (active)
same,AC50,[7],50 µM (active)
same,outcome,[8],inactive
same,AC50,[9],26 µM (active)
same,outcome,[10],inactive
same,outcome,[11],inactive
same,outcome,[12],inactive
same,outcome,[13],inactive
same,outcome,[14],inactive
CCC(=O)Nc1ccc(Cl)c(Cl)c1,outcome,[15],inactive
same,outcome,[1],inactive
same,outcome,[2],inactive
same,outcome,[4],inactive
same,AC50,[5],3.97 µM (active)
same,AC50,[16],3.89 µM (active)
same,outcome,[10],inactive
same,AC50,[11],30.8 µM (active)
same,outcome,[12],inactive
same,AC50,[13],50 µM (active)
same,outcome,[14],inactive
CCOP(=O)(OCC)Oc1cc(C)nc(C(C)C)n1,outcome,[15],inactive
same,outcome,[1],inactive
same,outcome,[2],inactive
same,outcome,[10],inactive
same,outcome,[11],inactive
same,outcome,[12],inactive
same,outcome,[13],inactive
same,outcome,[14],inactive
FC(F)C(F)(F)OCC(Cn1cncn1)c1ccc(Cl)cc1Cl (stereo not given),outcome,[1],inactive
same,outcome,[2],inactive
same,outcome,[3],inactive
same,outcome,[4],inactive
same,outcome,[5],inactive
same,outcome,[6],inactive
same,outcome,[7],inactive
same,outcome,[8],inactive
same,outcome,[9],inactive
same,AC50,[10],72.2 µM (active)
same,AC50,[11],81.5 µM (active)
same,AC50,[12],33.6 µM (active)
same,AC50,[13],97.3 µM (active)
COP(=O)(OC)SCn1c(=O)oc2cc(Cl)cnc21,outcome,[17],inactive
same,outcome,[1],inactive
same,outcome,[2],inactive
same,outcome,[10],inactive
same,outcome,[11],inactive
same,outcome,[18],inactive
same,outcome,[12],inactive
same,AC50,[13],78.5 µM (active)
COP(=O)(OC)OC(Br)C(Cl)(Cl)Br (stereo not given),outcome,[15],inactive
same,outcome,[1],inactive
same,outcome,[2],inactive
same,outcome,[10],inactive
same,outcome,[11],inactive
same,outcome,[18],inactive
same,outcome,[12],inactive
same,outcome,[13],inactive
Nc1c(Cl)cc([N+](=O)[O-])cc1Cl,outcome,[17],inactive
same,outcome,[15],inactive
same,outcome,[1],inactive
same,outcome,[2],inactive
same,outcome,[10],inactive
same,AC50,[11],16.9 µM (active)
same,outcome,[18],inactive
same,outcome,[12],inactive
same,AC50,[13],50 µM (active)
same,AC50,[14],41.4 µM (active)
O=[N+]([O-])c1cc(C(F)(F)F)c(Cl)c([N+](=O)[O-])c1Nc1ncc(C(F)(F)F)cc1Cl,AC50,[15],641 nM (active)
same,outcome,[1],inactive
same,outcome,[2],inactive
same,outcome,[10],inactive
same,AC50,[11],50 µM (active)
same,outcome,[18],inactive
same,outcome,[12],inactive
same,AC50,[13],14.8 µM (active)
same,AC50,[14],29.2 µM (active)
Nc1nc(N)nc(NC2CC2)n1,outcome,[17],inactive
same,outcome,[15],inactive
same,outcome,[3],inactive
same,outcome,[4],inactive
same,outcome,[5],inactive
same,outcome,[6],inactive
same,outcome,[7],inactive
same,outcome,[8],inactive
same,outcome,[9],inactive
same,outcome,[10],inactive
same,outcome,[11],inactive
same,outcome,[18],inactive
same,outcome,[12],inactive
same,outcome,[13],inactive
